This note sets out measurements from PubChem BioAssay (NCATS).

Results filed as inconclusive are left out. Active and inactive are the calls of the source.
Potency is read from the fitted curve at half-maximal effect.

One experiment is described as follows: qHTS for identification of novel therapeutic agents for treatment of microphthalmiaassociated transcription factor (MiT) renal cell carcinoma (RCC) (AID 1963991).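 As to z-score: curves scaled with 100% = DMSO viability and 0% = empty wells.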 The conditions noted are these: TFE3-RCC UOK109 viability, CellTiter-Glo, 48 h; active = Z-AUC below -0.8 in all three lines. Put shortly:
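UOK109/UOK124/UOK145 (TFE3 fusions, three partners); 500 cells/well; MIPE v4.0, 1912 cpds, 11 conc.; 48 h, 37 C; CellTiter-Glo, 15 min RT; lum. Norm.: DMSO 100%, empty 0%.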
For `COc1ccc(-c2ccc3ncc4c(c3c2)n(-c2ccc(N3CCNCC3)c(C(F)(F)F)c2)c(=O)n4C)cn1`, the Potency is 1480 nM (active).
In the case of `Cc1ccc(C(=O)N(CCCN)[C@@H](c2oc3cc(Cl)ccc3c(=O)c2Cc2ccccc2)C(C)C)cc1`, the Potency is 37200 nM (active).
Still for that read-out and setting: the figure for `Cc1ccc(C(=O)N(CCCN)[C@@H](c2nc3cc(Cl)ccc3c(=O)n2Cc2ccccc2)C(C)C)cc1` is 1.66 nM (active).
Turning to `O=C1NC(=O)C(c2cnc3ccccn23)=C1c1cn2c3c(cccc13)CN(C(=O)N1CCOCC1)CC2`, the Potency was 4180 nM (active).
On to `Nc1ccc(-c2ccc3ncc4ccc(=O)n(-c5cccc(C(F)(F)F)c5)c4c3c2)cn1`, for which the Potency was 3320 nM (active).
Take `CCC(=O)N1CCN(c2ccc(-n3c(=O)ccc4cnc5ccc(-c6cnc7ccccc7c6)cc5c43)cc2C(F)(F)F)CC1`: the Potency was 20.9 nM (active).
`CN(C)CCN(C)C(=O)c1ccc(NC(=O)Nc2ccc(-c3nc(N4CCOCC4)c4ccn(CC(F)(F)F)c4n3)cc2)cc1`: the Potency is 1320 nM (active).
As to `CCC[C@H](Nc1nc(-c2ccc(NC(=O)NCC)c(OC)c2)ncc1C)c1cccnc1`, the Potency is 37.2 nM (active).

Staying with this experiment, now noted: TFE3-RCC UOK109 viability, CellTiter-Glo, 48 h; measured here: UOK109 Z-AUC; stronger effect = lower value.
Regarding `CC[C@H](C=C[C@@H](C)[C@H]1CC[C@H]2[C@@H]3CC=C4C[C@@H](O)CC[C@]4(C)[C@@H]3CC[C@]12C)C(C)C`, the z-score was 0.875.
In the case of `COc1ccc(-c2ccc3ncc4c(c3c2)n(-c2ccc(N3CCNCC3)c(C(F)(F)F)c2)c(=O)n4C)cn1`, the z-score is -2.72.
For `CC(NCCc1ccc(O)cc1)C(O)c1ccc(O)cc1` (centres undefined), the z-score is 0.72.
In turn, `Cc1ccc(C(=O)N(CCCN)[C@@H](c2oc3cc(Cl)ccc3c(=O)c2Cc2ccccc2)C(C)C)cc1` came in with a z-score of -1.98.
For the compound `Cc1ccc(C(=O)N(CCCN)[C@@H](c2nc3cc(Cl)ccc3c(=O)n2Cc2ccccc2)C(C)C)cc1`, the z-score is -2.23.
`CCCCC[C@H](O)C=C[C@H]1[C@H](O)CC(=O)[C@H]1CC=CCCCC(=O)O` had a z-score of 1.12.
As for `C=C1c2cccc(O)c2C(O)=C2C(=O)[C@@]3(O)C(O)=C(C(N)=O)C(=O)[C@@H](N(C)C)[C@@H]3[C@@H](O)[C@H]12`, the z-score stood at 1.5.
As to `O=C1NC(=O)C(c2cnc3ccccn23)=C1c1cn2c3c(cccc13)CN(C(=O)N1CCOCC1)CC2`, the z-score is -1.6.
Compound `Nc1ccc(-c2ccc3ncc4ccc(=O)n(-c5cccc(C(F)(F)F)c5)c4c3c2)cn1` came in with a z-score of -2.43.
Still for that read-out and setting: the figure for `CCCCC(F)(F)[C@@]1(O)CC[C@H]2[C@H](CC(=O)[C@@H]2CCCCCCC(=O)O)O1` is 0.852; for `CCC(=O)N1CCN(c2ccc(-n3c(=O)ccc4cnc5ccc(-c6cnc7ccccc7c6)cc5c43)cc2C(F)(F)F)CC1` it is -1.38; for `C[C@H]1COC2=C1C(=O)C(=O)c1c2ccc2c1CCCC2(C)C` it is -0.0604.
With `CC(=O)OCC(=O)[C@@]1(O)CC[C@H]2[C@@H]3CCC4=CC(=O)C=C[C@]4(C)[C@@H]3[C@@H](O)C[C@@]21C`, the z-score came to 0.953.
`Cc1cc2c(cc1C1(c3ccc(C(=O)O)cn3)CC1)C(C)(C)CCC2(C)C` yielded a z-score of 1.13.
Same read-out and setting: the same measure for `CN1CCN2c3ncccc3Cc3ccccc3C2C1` (centres undefined): 0.418; for `O=C(NCCCCN1CCOCC1)c1cc2ccccc2o1`: 0.969.
Turning to `CC(C)C[C@@H](N)[C@H](O)C(=O)N[C@H](C(=O)N[C@H](C(=O)N[C@@H](CC(=O)O)C(=O)O)C(C)C)C(C)C`, the z-score was found to be 0.245.
`C[C@]12C=CC(=O)C=C1CC[C@@H]1[C@@H]2[C@@H](O)C[C@@]2(C)[C@@H]1CC[C@]2(O)C(=O)CO` had a z-score of 0.748.
`CS(=O)(=O)c1ccc(C2=C(c3ccccc3)C(=O)OC2)cc1` gave a z-score of 0.605.
`CC1(C)OC2CC3C4CC(F)C5=CC(=O)C=CC5(C)C4C(O)CC3(C)[C@]2(C(=O)CO)O1` (some centres undefined) returned a z-score of 0.56.
Regarding `Cc1nc2c([nH]1)CCN(C(=O)c1ccc(NC(=O)c3ccccc3-c3ccccc3)cc1)c1ccccc1-2`, the z-score is -0.104.
The same measure, in the same setting: the figure for `CN(C)CCN(C)C(=O)c1ccc(NC(=O)Nc2ccc(-c3nc(N4CCOCC4)c4ccn(CC(F)(F)F)c4n3)cc2)cc1` is -2.71; for `CCC[C@H](Nc1nc(-c2ccc(NC(=O)NCC)c(OC)c2)ncc1C)c1cccnc1` it is -2.33.
`O=C(O)c1nc(=O)[nH]c(=O)[nH]1` gave a z-score of 1.29.
With `CCCCOCCOc1nc(-c2ccc(C(=O)O)c(F)c2)sc1C`, the z-score came to 1.12.
For `C=CC[N+]1([C@H]2C[C@H]3[C@@H]4CC[C@H]5C[C@H](O)[C@@H](N6CCOCC6)C[C@]5(C)[C@@H]4CC[C@]3(C)[C@H]2OC(C)=O)CCCC1`, the z-score came out at 0.798.
`NS(=O)(=O)c1cc(Cl)c(Cl)c(S(N)(=O)=O)c1` returned a z-score of 0.846.
Consider `N#Cc1c(N(CC(=O)O)CC(=O)O)sc(C(=O)O)c1CC(=O)O`, for which the z-score was found to be 0.286.
On the same count and under the same terms, the figure for `Cc1cc(NC(=O)Nc2ccc(N(C)C)cc2)c2cc(F)cc(F)c2n1` is 1.14.
With `O=C(O)Cc1cccc(OCCCN(Cc2cccc(C(F)(F)F)c2Cl)CC(c2ccccc2)c2ccccc2)c1`, the z-score was -0.604.
`CN1C(=O)C[C@H](C(=O)N[C@@H](Cc2cnc[nH]2)C(=O)N2CCC[C@@H]2C(N)=O)NC1=O` yielded a z-score of 0.71.
